GalR3 antagonist = antagonists of human GalR3; O60755; HEK293 GalR3-CNG cAMP membrane potential fluorescence; galR3 body fused to GalR1 C-terminus; inhibition, % at 3 µM; hit rate 0.44% among 360,000;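 active means inhibition above the screen-wide average plus 3 SD, cut at about 13% in these data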;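 further: forskolin and galanin both at EC90 stimulate the cells; cAMP rise reported by CNG channel membrane potential dye signal; 0% = forskolin plus galanin with DMSO and 100% = forskolin alone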
Jurkat NFkB inh = lowers PMA/ionomycin-induced NF-kB signal in Jurkat cells; hit rate 0.53% among 330,000; AID 435003; PMA/ionomycin-induced NF-kB luciferase reporter, luminescence; inhibition, % at 4 µM; in the data active means inhibition above about 50%
NR2F2 inh = blocks human COUP-TFII nuclear receptor; hit rate 0.7% among 370,000; inhibition, % at 8.6 µM; AID 686940; HEK293T NGFI-A luciferase reporter, luminescence;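 active means inhibition above a per-plate cutoff, mean inhibition of test wells between control levels plus 3 SD, cut at about 38% in these data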;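 further: cells cotransfected with COUP-TFII expression vector driving the NGFI-A reporter; 0% = median of COUP-TF2 test wells and 100% = reporter-only cells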
Target sequence (P24468 whole entry, looked up): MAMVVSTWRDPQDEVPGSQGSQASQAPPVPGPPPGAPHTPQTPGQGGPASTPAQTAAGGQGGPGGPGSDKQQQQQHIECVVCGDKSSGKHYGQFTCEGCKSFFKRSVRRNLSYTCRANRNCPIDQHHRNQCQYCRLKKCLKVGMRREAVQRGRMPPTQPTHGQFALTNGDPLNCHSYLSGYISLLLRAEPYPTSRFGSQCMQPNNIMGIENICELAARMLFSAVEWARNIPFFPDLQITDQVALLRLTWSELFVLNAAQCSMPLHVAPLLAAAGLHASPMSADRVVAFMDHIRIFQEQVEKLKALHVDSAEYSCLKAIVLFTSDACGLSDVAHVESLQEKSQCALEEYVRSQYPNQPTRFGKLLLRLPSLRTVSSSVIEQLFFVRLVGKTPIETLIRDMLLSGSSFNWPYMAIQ
697 NFkB inh = lowers PMA/ionomycin-induced NF-kB signal in 697 B cells | 697 B-cell NF-kB luciferase reporter, 16 h | inhibition, % at 4 µM | hit rate 0.33% among 330,000; in the data active means inhibition above about 35%
Gli-Sufu block = Gli-Sufu pathway antagonism; Sufu-KO-LIGHT fibroblasts, Gli luciferase reporter luminescence; inhibition, % at 5 µM; hit rate 0.74% among 340,000; AID 588413;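 active means inhibition above about 55%, limit read from the data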;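 further: 0% = DMSO-treated cells and 100% = wells with medium but no cells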
GalR3 conf = GalR3 (human) antagonism, confirmation | HEK293 GalR3 CNG cAMP biosensor, membrane potential fluorescence; galR3 fused to GalR1 carboxy tail; challenged with forskolin and galanin at EC90 | inhibition, % at 3 µM | hit rate 59% among 1,600 | shares compounds with GalR3 antagonist;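 active means inhibition above the primary screen's cutoff, the mean inhibition of all screened compounds plus 3 SD, cut at about 13% in these data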;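 further: 0% = forskolin plus galanin and 100% = forskolin alone with DMSO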
HEK-CNG parental = acts as nonspecific agonist in parental HEK-CNG cells. shares compounds with GalR3 antagonist. activation, % at 3 µM. HEK293-CNG parental cells, cAMP membrane potential fluorescence; normalised: DMSO wells 0%, forskolin wells 100%. hit rate 10% among 1,600; in the data active means activation above about 1.3%
Starred values were filed as active, the others as inactive. Compounds with a hit are over-represented: about 2% of the library has one in this group of screens.

Results for COCCn1c(SCCCC(=O)c2ccc(Br)cc2)nnc1-c1ccncc1 ?
GalR3 antagonist: 17.9*; Jurkat NFkB inh: 17.2; NR2F2 inh: 33.3; 697 NFkB inh: -67.5; Gli-Sufu block: 26.5; GalR3 conf: 38.4*; HEK-CNG parental: 0.2

What do the screens show for `CCN(CC)c1ccc(C(=O)NNC(=O)CCNC(=O)c2ccccc2)cc1`?
GalR3 antagonist: -3.2; Jurkat NFkB inh: -20.4; NR2F2 inh: -4.8; 697 NFkB inh: -6.9

Results for CCCc1cc(=O)oc2c3c(cc(OCC(=O)NCc4ccncc4)c12)OC(C)(C)CC3 ?
GalR3 antagonist: 15.2*; Jurkat NFkB inh: -17.8; NR2F2 inh: 15.6; 697 NFkB inh: -10.0; Gli-Sufu block: 13.0; GalR3 conf: 6.5; HEK-CNG parental: 0.5

Results for Nc1nnc(-c2ccccc2)s1 ?
GalR3 antagonist: -3.4; Jurkat NFkB inh: 3.7; NR2F2 inh: -26.0; 697 NFkB inh: 10.1; Gli-Sufu block: 4.7

Results for COc1cc(-c2noc(C)c2C#CCO)cc(OC)c1OC ?
GalR3 antagonist: 0.3; Jurkat NFkB inh: -24.9; NR2F2 inh: -11.7; 697 NFkB inh: 9.4; Gli-Sufu block: 2.2

Results for OC[C@@H]1CC[C@@H]2O[C@H](CCc3ccc(-c4ccc(F)cc4)cc3)[C@H](n3cc(C4CC4)nn3)C[C@@H]2O1 ?
NR2F2 inh: -13.0

How did O=C(COC(=O)C(O)C(O)C(=O)OCC(=O)c1ccc(C(F)(F)F)cc1)c1ccc(C(F)(F)F)cc1 (stereo not given) do in these assays?
GalR3 antagonist: 12.7*; Jurkat NFkB inh: 3.8; NR2F2 inh: 22.8; 697 NFkB inh: 3.2; Gli-Sufu block: 4.7; GalR3 conf: 9.6; HEK-CNG parental: 0.3

Results for CC1(C)CC(=O)c2c(nc3ccccc3c2N)C1 ?
GalR3 antagonist: -5.5; Jurkat NFkB inh: -2.9; NR2F2 inh: 2.8; 697 NFkB inh: 8.6; Gli-Sufu block: 4.3

How did CCC(NC(=O)c1ccccc1NC(=O)C(C)(C)C)C(=O)N1CCCC1 (stereo not given) do in these assays?
GalR3 antagonist: 14.7*; Jurkat NFkB inh: -5.0; NR2F2 inh: 1.9; 697 NFkB inh: -10.3; Gli-Sufu block: -21.9; GalR3 conf: 6.8; HEK-CNG parental: 0.0

How did COC(=O)[C@]12C[C@H](CC(=O)N3CCCC3)C(=O)N(Cc3ccccc3)C1=C[C@H](COCc1ccccc1)O[C@@H]2C do in these assays?
NR2F2 inh: -8.6

Results for COc1ccc(C(=O)c2ccc3oc(-c4ccc(OC)cc4)c(-c4ccc(O)cc4)c3c2)cc1 ?
GalR3 antagonist: 12.7*; Jurkat NFkB inh: 9.7; NR2F2 inh: -16.5; 697 NFkB inh: 9.7; Gli-Sufu block: -8.1; GalR3 conf: 5.4; HEK-CNG parental: -0.8

Results for COc1ccc(/C=C2\SC(=S)N(CCC(=O)NCCCn3ccnc3)C2=O)cc1 ?
GalR3 antagonist: -10.0; Jurkat NFkB inh: -21.9; NR2F2 inh: 6.3; 697 NFkB inh: -10.3; Gli-Sufu block: 10.3

How did COc1cc2c(c(OC)c1OC)-c1ccc(OC)c(=O)cc1C(N)CC2 (stereo not given) do in these assays?
GalR3 antagonist: -2.6; NR2F2 inh: -66.2; Gli-Sufu block: 45.9

Results for COc1ccc(CC2(CO)CCN(Cc3ccc(OC(F)(F)F)cc3)CC2)cc1 ?
GalR3 antagonist: 16.5*; Jurkat NFkB inh: 27.7; NR2F2 inh: 29.6; 697 NFkB inh: -8.0; Gli-Sufu block: -10.4; GalR3 conf: -3.7; HEK-CNG parental: 1.8*

What do the screens show for `COc1ccc(CC2(CO)CCN(Cc3cnn(-c4ccc(F)cc4)c3)CC2)cc1`?
GalR3 antagonist: 16.6*; Jurkat NFkB inh: 32.8; NR2F2 inh: 18.0; 697 NFkB inh: -28.0; Gli-Sufu block: 14.5; GalR3 conf: 4.8; HEK-CNG parental: 1.5*

What do the screens show for `Fc1cccc(-c2nnn3c2nc(Cl)c2ccccc23)c1`?
GalR3 antagonist: 14.0*; NR2F2 inh: -20.4; Gli-Sufu block: 8.2; GalR3 conf: 6.4; HEK-CNG parental: 3.8*

Results for Cc1ccc(NC(=O)Cc2ccc(OC(F)F)cc2)c(S(=O)(=O)N2CCOCC2)c1 ?
NR2F2 inh: 7.9

How did CCOc1ccc(-n2c(SCC(=O)Nc3cccc4ccccc34)nnc2-c2ccco2)cc1 do in these assays?
NR2F2 inh: 13.2

Results for NC(=O)C1=CN([C@@H]2O[C@H](COP(=O)(O)OP(=O)(O)OC[C@H]3O[C@@H](n4cnc5c(N)ncnc54)[C@H](O)[C@@H]3O)[C@@H](O)[C@H]2O)C=CC1 ?
NR2F2 inh: -27.3

Screening data (PubChem)
